# Reference: PubChem BioAssay AID720507 (National Center for Advancing Translational Sciences (NCATS), 2013)
# Screen size: about 2,300 compounds; about 140 (6.1%) were called active. Not shown: some 18% with an inconclusive outcome. Not all results are given here. A number with no mark means an inactive call. Calls follow the shape of the dose curve; as a rule, active = well fitted activation curve with a large enough effect; inconclusive = small, poorly fitted or top-dose-only effect; inactive = flat fitted curve, though single readings scatter.
# Target: D(2) dopamine receptor (Homo sapiens) (UniProt P14416)
# Assay: qHTS of D3 Dopamine Receptor Agonist: D2 Dopamine Receptor B-arrestin Agonist Counterscreen; also: nearly all actives have a fitted effect of over 70% in size; as to activation: % of control where 0% means no effect
# Details: DiscoveRx PathHunter D2 beta-arrestin, luminescence, 90 min; series mostly up to 76.9 µM; activation: at the top concentration
# Text: D3 DARs represent a very important target for the treatment of several neuropsychiatric disorders. Indeed, one of the most promising therapeutic applications for the D3 DAR is in the area of addiction and related disorders. […] These findings have been observed with a number of addictive substances including cocaine, amphetamine, nicotine, and alcohol. […] Increased D3 DAR activity can thus lead to neuroprotective and neurorestorative actions in the CNS. […] This assay is used to profile the activity of the identified D3 dopamine receptor agonist against the D2 dopamine receptor. Greater than 10% of the maximum dopamine agonist response is desired for this assay. NIH Molecular Libraries Probe Production Centers Network [MLPCN] NIH Chemical Genomics Center [NCGC] MLPCN Grant: NS064831 Assay Submitter (PI): David Sibley
# DiscoveRx D2 cells were thawed from frozen stock and seeded at 2,100 cells/ 3 uL/well media (DiscoveRx Plating Reagent 2) with MultiDrop Combi dispenser (Thermo Scientific, Logan, UT) onto white tissue culture treated 1536-well Aurora plates (Brooks Automation, Chelmsford, MA) and allowed to attach overnight at 37 deg C, 5% CO2. Next, 23 nL/well of compound solutions in DMSO were added with a pintool transfer (Kalypsis, San Diego, CA). […] The rest of the plate was dispensed with buffer only, 1 uL/well as well. The cells were stimulated by compounds or dopamine control for 90 minutes at 37 deg C, 5% CO2, after which 1.5 ul/well of DiscoveRx detection reagent was added with BioRAPTR FRD dispenser. The detection reagent was prepared by mixing of Galacton Star Substrate, Emerald II solution and PathHunter buffer (supplied by the assay kit) together at 1:5:19 proportion accordingly just prior to dispensing. The plates were incubated at ambient temperature for 1 hour and then the luminescent signal was read on ViewLux plate reader (PerkinElmer, Waltham, MA).
# Potency is read from the fitted curve at half-maximal effect.
# Sequence of D(2) dopamine receptor (Homo sapiens) (P14416 whole entry, looked up): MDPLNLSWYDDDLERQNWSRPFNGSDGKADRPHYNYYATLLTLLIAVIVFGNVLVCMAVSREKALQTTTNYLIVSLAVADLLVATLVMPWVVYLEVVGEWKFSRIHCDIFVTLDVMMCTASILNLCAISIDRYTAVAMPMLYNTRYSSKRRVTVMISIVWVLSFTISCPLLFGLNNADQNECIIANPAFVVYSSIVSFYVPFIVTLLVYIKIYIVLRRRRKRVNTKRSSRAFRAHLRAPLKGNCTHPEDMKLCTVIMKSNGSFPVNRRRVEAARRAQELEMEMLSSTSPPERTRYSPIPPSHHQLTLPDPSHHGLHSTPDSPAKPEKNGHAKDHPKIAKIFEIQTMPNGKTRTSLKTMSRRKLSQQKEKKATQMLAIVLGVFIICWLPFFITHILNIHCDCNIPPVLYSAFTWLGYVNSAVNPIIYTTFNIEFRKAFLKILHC
Structure (SMILES),activation [%],Potency
Cc1ccc(S(=O)(=O)N2CC(O)C[C@H]2C(=O)OCC(=O)Nc2ccc(N3CCOCC3)cc2)cc1C (some centres not stated),-1.51,–
CCC(=O)Nc1ccc(C(=O)N2CCN(C(=O)c3ccco3)CC2)cc1,-1.66,–
Cc1c(C(=O)Nc2cccc(-c3nnc4n3CCCCC4)c2)oc2ccccc12,-2.93,–
O=C(O[C@H]1[C@H](Cc2ccccc2)NS(=O)(=O)[C@H]2C[C@@H]3C=C[C@]12O3)c1ccc([N+](=O)[O-])cc1,-0.26,–
O=C(CCN1CCN(c2ccccc2)CC1)NNC(=S)Nc1ccccc1,25.2,–
Cc1cc(C)n2nc(C(=O)N3CCN(Cc4ccc5c(c4)OCO5)CC3)nc2n1,10.6,–
Cc1cccc(OCC(=O)NCC(=O)N/N=C/c2ccc(N(C)C)cc2)c1,-2.06,–
O=C(CCCn1c(=O)[nH]c2cc(Cl)ccc2c1=O)NCCN1CCN(c2ccccc2)CC1,10.7,–
CCCCC(=O)NNC(=S)NC(=O)C(c1ccccc1)c1ccccc1,-7.08,–
O=C(c1ccccc1)c1ccc(OCC(O)CN2CCCC2)cc1 (configuration not stated),-1.06,–
COc1cc(OC)c(-n2cc(-c3ccc(Cl)cc3)[nH]c2=O)cc1Cl,-7.23,–
O=C1C=C(c2cccc(Br)c2)C[C@@H](c2ccc(F)cc2)C1,-3.31,–
COc1ccc([C@H]2CC(=O)C=C(c3ccc(OC(F)(F)F)cc3)C2)cc1OC,20.6,–
CCn1c(=O)n(CC)c2cc(N3CCCC3)c(NC(=O)c3ccccc3Br)cc21,2.89,–
O=C1c2ccccc2S(=O)(=O)N1CC(O)Cn1c2ccccc2c2ccccc21 (configuration not stated),6.97,–
CC(OC(=O)/C=C/c1ccccc1)C(=O)NC1CCCCC1C (configuration not stated),2.72,–
CC[C@H](C)C(=O)N[C@H]1CCCN1C(=O)/C=C/c1ccccc1,-0.497,–
Cc1ccc(O)c(-c2cc(C(=O)Nc3c(C)n(C)n(-c4ccccc4)c3=O)[nH]n2)c1,-2.19,–
Cn1c(C(=O)NCCCN2CCN(c3cccc(Cl)c3)CC2)cc2c(=O)n(C)c3ccccc3c21,9.01,–
COc1ccc(N2CCN(Cc3cc(=O)oc4ccc5ccccc5c34)CC2)cc1,3.24,–
O=C(CC1NCCc2ccccc21)Nc1cccc(Cl)c1 (configuration not stated),-6.22,–
CC(=O)Nc1ccc(OCC(O)CN2CCN(c3ccccc3Cl)CC2)cc1 (configuration not stated),18.5,–
CCC(CC)NC(=O)/C=C/c1cccc([N+](=O)[O-])c1,-0.402,–
CC(C)c1ccc(OCC(O)CN2CCN(c3ccccn3)CC2)cc1 (configuration not stated),–,39.8 µM (active)
Cc1ccccc1Nc1nc(N)nc(CN2CCN(c3ccccn3)CC2)n1,-0.216,–

Structure (SMILES),activation [%],Potency
CC1(C)CC(=O)C=C(c2ccc3ncccc3c2)C1,-1.87,–
O=c1cc(CCl)nc2scc(-c3ccccc3)n12,-4.57,–
CCCN1CC=C2C(C#N)=C(N)C(C#N)(C#N)C(c3cc(OC)ccc3OC)C2C1 (configuration not stated),-1.56,–
O=S(=O)(c1ccc(F)cc1)N1CC=C(c2ccccc2)CC1,1.2,–
Cc1c(CC(=O)N2CCN(C(=O)C3COc4ccccc4O3)CC2)c(=O)oc2c(O)c(O)ccc12 (configuration not stated),–,31.6 µM (active)
Cc1ccc(CN2CCN(c3ncccn3)CC2)c(C)c1,–,50.1 µM (active)
O=C(CN1CCN(S(=O)(=O)c2cc(Cl)ccc2Cl)CC1)c1ccc(O)c(O)c1,13.6,–
Cc1cccc(C)c1NC(=O)CNC(=O)c1ccc2c(c1)OCCO2,-1.89,–
CC(C)(C)C(=O)OCc1nc(-c2ccc(O)c(O)c2)cs1,–,28.2 µM (active)
O=c1oc(-c2ccccc2NS(=O)(=O)c2ccc(Cl)cc2)nc2ccccc12,-0.237,–
O=C(CN1CCN(c2ncccn2)CC1)Nc1ccccc1C(F)(F)F,17.1,–
CCC(=O)c1ccc(OCC(=O)Nc2ccc(N3CCCCC3)cc2)cc1,-0.473,–
NS(=O)(=O)c1ccc(CCNC(=O)NC2CCCCC2)cc1,-4.01,–
O=C(c1ccco1)N1CCN(Cc2cccc(C(F)(F)F)c2)CC1,–,31.6 µM (active)
O=C1CC[C@H](O)CCN1[C@H](CSc1ccc(Br)cc1)Cc1ccccc1,0.237,–
OCC[C@H]1C[C@H](O)[C@@H](O)[C@]2(Cc3ccccc3CO2)O1,-1.68,–
CC(C)c1ccc2c(c1)c(SC(C)(C)C)c(CC(C)(C)C(=O)O)n2Cc1ccc(Cl)cc1,11.4,–
CN(C)CCOC(=O)C(c1ccccc1)C1(O)CCCC1 (configuration not stated),-3.98,–
COc1ccc([C@H]2CC(=O)C=C(c3ccc(CO)cc3)C2)cc1,1.16,–
O=C(c1c(F)cccc1F)N1CCN(S(=O)(=O)c2ccc3c(c2)OCCO3)CC1,2.32,–
Cc1cc(C)c(/C=C2\C(=O)Nc3ccccc32)[nH]1,-6.49,–
CC(=O)C[C@@H](O)CC(=O)[C@H]1OC(=O)CCCCCCc2ccccc21,-0.828,–
CCn1cc(C(=O)N2CCN(Cc3ccc4c(c3)OCO4)CC2)c2cc(OC)c(OC)cc2c1=O,18.8,–
Cc1ccccc1OCC(O)CN1CCN(c2ccccn2)CC1 (configuration not stated),7.71,–
O=C(CCN1CCN(C/C=C/c2ccccc2)CC1)Nc1ccccc1Cl,18.6,–

Structure (SMILES),activation [%],Potency
O=C(Nc1cccnc1Cl)c1cc(-c2cccc(Cl)c2)on1,-2.13,–
O=C1c2cccc3cccc(c23)N1CN1CCN(c2ccccn2)CC1,21.1,–
COc1ccc(S(=O)(=O)N2CCSCC2)cc1,-3.27,–
NS(=O)(=O)c1ccc(CCNS(=O)(=O)c2cccc3cccnc23)cc1,-1.71,–
CN1CCC(CN)(N2CCN(c3ccccc3)CC2)CC1,11.1,–
COc1ccc(C2NC(=O)C(=O)/C2=C(\O)c2ccc(Cl)cc2)cc1OC (configuration not stated),-3.12,–
O=C(OCc1nc2ccccc2[nH]1)C1CCCCC1,10.5,–
OCC1(Cc2ccccc2)CCN(Cc2cc3ccccc3o2)CC1,–,25.1 µM (active)
CC(CCc1ccccc1)NCC(O)c1cccc([N+](=O)[O-])c1 (configuration not stated),11.9,–
Cn1c(=O)c(=O)n(C)c2cc(S(=O)(=O)NCCN3CCN(c4ccccc4F)CC3)ccc21,21.6,–
CC(C)CCN1CCN(Cc2cn[nH]c2C2CCCCC2)CC1CCO (configuration not stated),3.55,–
CNCC(O)c1ccc(O)c(O)c1 (configuration not stated),–,17.8 µM (active)
O=C(C1CC(=O)N(c2ccc(F)cc2)C1)N1CCN(c2ccccc2)CC1 (configuration not stated),-2.2,–
CN1CCN(S(=O)(=O)c2cccc(C(=O)Nc3sccc3C#N)c2)CC1,-0.355,–
CC(=O)OC(C)C[N+](C)(C)C (configuration not stated),-1.97,–
COc1ccc(CC(NC(C)=O)C(=O)N2CCN(C(=O)Nc3cccc(Cl)c3)CC2)cc1OC (configuration not stated),-3.65,–
COC(c1ccccc1)c1nnc(CCC(=O)N2CCN(CCOc3ccccc3)CC2)o1 (configuration not stated),13.2,–
O=C(Nc1ccc(F)cc1F)N1CCCN(CCOc2ccccc2)CC1,3.92,–
O=C(CCn1c(=O)[nH]c2ccccc2c1=O)NCCCN1CCN(c2cccc(Cl)c2)CC1,12.8,–
CC(C)(C)n1ncc2c(=O)n(Cc3c(Cl)cccc3Br)cnc21,6.34,–
C/C(=N\NC(=S)NC1CCCCC1)c1ccc(C)o1,17.6,–
O=C(Cc1csc(Nc2nc(=S)[nH]c3ccccc23)n1)NCCCN1CCN(c2cccc(Cl)c2)CC1,-1.51,–
Nc1nonc1-n1nnc(C(=O)N/N=C/c2ccc(Cl)cc2)c1-c1ccc2c(c1)OCO2,13.9,–
O=C(NC(=O)c1ccccc1)Nc1ccccc1O,3.31,–
COc1ccc(NC(C)=O)cc1NC(=O)CN1CCN(c2ccccn2)CC1,11.8,–

Structure (SMILES),activation [%],Potency
c1ccc(-c2cnc(CN3CCN(c4ccccc4)CC3)o2)cc1,9.03,–
CCN(CCCNC(=O)c1ccc2c(c1)NC(=O)CN2C)c1cccc(C)c1,9.85,–
O=C(Nc1cccc(-c2nc3ccccc3[nH]2)c1)c1ccc(C(=O)Nc2cccc(-c3nc4ccccc4[nH]3)c2)cc1,4.47,–
CN(CCO)S(=O)(=O)c1ccc2c(c1)C(=O)c1cc(S(=O)(=O)N(C)CCO)ccc1-2,-1.49,–
Cc1n[nH]c(C)c1S(=O)(=O)N1CCCC(C(=O)NCC2COc3ccccc3O2)C1 (configuration not stated),0.0237,–
O=C(CN1CCN(c2ccccn2)CC1)NC1CCCCC1,8.31,–
COc1cccc(NC(=O)C2CCCN(c3ncnc4c3nc3n4CCCCC3)C2)c1 (configuration not stated),-3.08,–
Cc1cc(C(=O)NNC(=O)c2ccccc2O)c(C)o1,-1.85,–
Cc1cnc(C(=O)N2CCCC(N3CCN(c4ccccc4F)CC3)C2)cn1 (configuration not stated),21.8,–
CC(=C1C(=O)c2ccccc2C1=O)N1CCN(c2ccccn2)CC1,24.7,–
O=C(c1ccc2c(c1)OCCO2)C1CCN(S(=O)(=O)c2cccc(F)c2)CC1,1.28,–
O=C(CSC1CC(=O)N(CCc2ccccc2)C1=O)Nc1ccc(Cl)cc1 (configuration not stated),5.18,–
CS/C(=C\C(=O)c1ccco1)Nc1ccccc1Cl,6.85,–
CNC(=O)NC(=O)C(C)N1CCN(C/C=C/c2ccccc2)CC1 (configuration not stated),5.3,–
O=C(NC1CCCCC1)c1ccc2c(=O)n(CC3CCCO3)c(=O)[nH]c2c1 (configuration not stated),10.1,–
CCOC(=O)[C@H]1[C@H]2COc3ccc(C)cc3[C@@H]2N2C(=O)CN(Cc3ccc(F)cc3)C(=O)[C@@]12C,5.21,–
CCC(=O)Nc1ccc2c(c1)nc(CCN1CCN(c3ccccn3)CC1)n2C,26.1,–
OC(COCc1ccco1)CN1CCN(c2ccccc2)CC1 (configuration not stated),18.6,–
OC(COc1ccc2c(c1)CCC2)CN1CCN(c2cccc(Cl)c2)CC1 (configuration not stated),27.5,–
CCCN(CC(=O)Nc1ccccc1C)C(=O)c1ccc2[nH]c3c(c2c1)CC(C)CC3 (configuration not stated),2.25,–
O=C(COc1coc(CN2CCN(c3ccccc3)CC2)cc1=O)Nc1ccccc1F,18.8,–
Cc1c(CN2CC[C@@H](N3CCN(c4ccccn4)CC3)[C@H](O)C2)[nH]c2ccc(F)cc12,–,28.2 µM (active)
